Assay results: ChEMBL document CHEMBL1157539, “Thousands of chemical starting points for antimalarial lead identification” (Nature, 2010)

test system: Plasmodium falciparum; test: GSK_TCMDC: Inhibition of Plasmodium falciparum 3D7 in whole red blood cells, using parasite LDH activity as an index of growth. Test compounds present at 2uM; assay type: functional

Row | Structure (SMILES) | Inhibition [%]
1 | N#Cc1ccc(N2CCN(Cc3ccc(-c4cccc(-c5nc6ccccc6[nH]5)c4)cc3)CC2)nc1.O=C(O)C(F)(F)F | 95
2 | CN(/N=C/c1ccc(Cl)cc1)c1nc(NCCc2ccc(O)cc2)nc(N2CCNCC2)n1 | 100
3 | CCN(CC)CCc1ccc2c(=O)cc(CCc3cccc(F)c3F)n(CC(=O)N(C)Cc3ccc(-c4ccc(C(F)(F)F)cc4)cc3)c2c1.O=C(O)C(O)C(O)C(=O)O | 97
4 | NS(=O)(=O)c1cccc(Nc2nc(N[C@@H]3CCNC3)nc3cc[nH]c(=O)c23)c1.O=C(O)C(F)(F)F | 99

test system: Plasmodium falciparum; test: GSK_TCMDC: Inhibition of Plasmodium falciparum Dd2 in whole red blood cells, using parasite LDH activity as an index of growth. Test compounds present at 2uM; assay type: functional

Row | Structure (SMILES) | Inhibition [%]
5 | O=C(N[C@H]1CCN(CCc2ccc(O[C@H]3CCNC3)c(Br)c2)C1)c1ccc(Cl)c(Cl)c1.O=C(O)C(F)(F)F | 0
6 | COc1cccc2c(NN=Cc3cccc(F)c3)ccnc12 | 44
7 | COc1cc(F)c2ncc(Cl)c([C@@H](O)CN3CCC(NCc4cc5c(cn4)OCCO5)CC3)c2c1.Cl | 100
8 | COc1ccc(CNc2ccnc(-n3cnc4cc(C)c(C)cc43)n2)cc1Cl.O=C(O)C(F)(F)F | 100
9 | Cc1cc(NC(=O)NCCN2CCC(NS(=O)(=O)c3ccc(Br)cc3)C2)c2ccccc2n1.O=C(O)C(F)(F)F (centres undefined) | 51
10 | Cc1cc(OC(C)C(=O)N2CCc3ccccc32)ccc1Cl (centres undefined) | 54
11 | CC1CN(c2cnn(C/C=C/c3ccc(NC(=O)c4ccc([N+](=O)[O-])cc4)cc3)c(=O)c2Cl)CC(C)N1.O=C(O)C(F)(F)F (centres undefined) | 38
12 | Cl.O=C(CCCCCCc1ccccc1)Nc1ccc2nc3c(c(NCc4ccccc4)c2c1)CCCC3 | 98
13 | CCCCCCCc1c(C)nc2cc(OC)ccc2c1O | 98
14 | Cl.Cn1ncc2c3c(CCN4CCC(NCc5ccc6c(c5)NC(=O)CO6)CC4)c(Cl)cnc3ccc21 | 92
15 | Cc1cc(NC(=O)Nc2cccc(N(C)C)c2)c2ccccc2n1 | 95
16 | O=C(NCC1CCN(C/C=C/c2ccccc2)CC1)Nc1ccc(Oc2ccccc2)cc1 | 11
17 | O=C(Nc1ccc(Cl)c(-c2nc3ccccc3[nH]2)c1)c1ccc(-c2ccc(Cl)cc2)o1 | 22
18 | CCCNC(=O)CN1CN(c2ccccc2)C2(CCN(C(=O)c3ccc(C(C)(C)C)cc3)CC2)C1=O | 98
19 | c1ccc(-c2cc3cccc(-c4nc5cnccc5[nH]4)c3o2)cc1 | 95
20 | CCCNCc1ccc(-c2ccc(CN(Cc3ccc4c(c3)OCO4)C(=O)Cc3cccnc3)cc2)nc1.O=C(O)C(F)(F)F | 53
21 | O=C(Cc1ccc(-c2ccccc2)cc1)N[C@H]1CCN(Cc2ccc(OCCCN3CCCCC3)cc2)C1 | 27
22 | COc1ccc2nccc([C@@H](O)CN3CCC(NC(=O)Cc4cccc5c(Br)cccc45)CC3)c2c1 | 34
23 | Fc1ccc2[nH]c(-c3cccc(-c4ccc(CNCc5ccccc5)cc4)c3)nc2c1.O=C(O)C(F)(F)F | 89
24 | CCc1cccc2c(C#N)cn(CC(=O)Nc3ccc(OC)cc3)c12 | 76

Row | Structure (SMILES) | Inhibition [%]
25 | Cl.N#Cc1ccc(NC(=O)Nc2ccc3c(c2)CCN(C2CCC2)CC3)cc1 | 11
26 | Cc1ccc(CCOCCCCCNCC(O)c2cc(Cl)c(N)c(Cl)c2)cc1 (centres undefined) | 98
27 | O=C(Nc1ccc(Cn2ncc(N3CCCNCC3)c(Cl)c2=O)cc1)Nc1cc(F)cc(C(F)(F)F)c1.O=C(O)C(F)(F)F | 44
28 | CC(Nc1cc(-c2ccccn2)nc(-c2ccccn2)n1)c1ccccc1 (centres undefined) | 98
29 | COc1ccc2cc(C(=O)Nc3ccc4c(c3)CCN(C3CCC3)CC4)ccc2c1.O=C(O)C(F)(F)F | 9
30 | NC1CCN(Cc2ccc(-c3cccc(-c4nc5cc(F)ccc5[nH]4)c3)cc2)C1.O=C(O)C(F)(F)F (centres undefined) | 16
31 | CCN(Cc1ccccc1)C1CCN(Cc2cc(Br)ccc2O)CC1.O=C(O)C(=O)O | 97
32 | CNCc1ccc2nc(-c3coc(Cc4cc(Cl)ccc4OCC(C)C)n3)[nH]c2c1.Cl | 95
33 | O=C(O)C(F)(F)F.O=S(=O)(NCCN1CCCC1)c1ccc(-c2ccc(CNCc3ccccc3)cc2)s1 | 17
34 | COc1ccc(N2CCN(CCCCNC(=O)c3ccc(NC(=O)c4cc(Cl)cc(Cl)c4)cc3)CC2)c(OC)c1.Cl | 84
35 | CC1(C)N=C(N)N=C(N)C1c1ccc(Cl)c(Cl)c1.Cl (centres undefined) | 0
36 | CC(C)(C)C(=O)N1CCN(c2ccc([N+](=O)[O-])c(NC3CC3)c2)CC1 | 97
37 | Fc1ccc2[nH]ccc(=NN=CC=Cc3ccccc3)c2c1 | 77
38 | O=C(N[C@@H](Cc1ccccc1)C(=O)NC1CCCCCC1)c1ccc(O)c(-c2ccc(Cl)c(Cl)c2)c1 | 99
39 | Cn1nccc1C(=O)NCCNCc1ccc(-c2cccc(-c3nc4cc(C(F)(F)F)ccc4[nH]3)c2)cc1.O=C(O)C(F)(F)F | 99
40 | CCCCN(CCCC)/C(=N/C(=N)NCc1ccc(Cl)c(Cl)c1)NCCCCCCN/C(=N\C(=N)NCc1ccc(Cl)c(Cl)c1)N(CCCC)CCCC | 96
41 | N#Cc1ccc(N2CCN(Cc3ccc(-c4cccc(-c5nc6ccccc6[nH]5)c4)cc3)CC2)nc1.O=C(O)C(F)(F)F | 29
42 | CN(/N=C/c1ccc(Cl)cc1)c1nc(NCCc2ccc(O)cc2)nc(N2CCNCC2)n1 | 97
43 | CCN(CC)CCc1ccc2c(=O)cc(CCc3cccc(F)c3F)n(CC(=O)N(C)Cc3ccc(-c4ccc(C(F)(F)F)cc4)cc3)c2c1.O=C(O)C(O)C(O)C(=O)O | 45
44 | NS(=O)(=O)c1cccc(Nc2nc(N[C@@H]3CCNC3)nc3cc[nH]c(=O)c23)c1.O=C(O)C(F)(F)F | 98
